Results reported in PubChem BioAssay (NCATS).
Results filed as inconclusive are left out. Active and inactive are the calls of the source. Calls follow the shape of the dose curve; as a rule, active = well fitted inhibition curve with a large enough effect; inconclusive = small, poorly fitted or top-dose-only effect; inactive = flat fitted curve, though single readings scatter.

tested on: CRL-7250; experiment: qHTS assay to identify novel small-molecules to repurpose for Merkel cell carcinoma treatment (AID 1296009); conditions: MCC and control cell lines, CellTiter-Glo viability, 72 h; series mostly up to 92 µM; activity change, negative = cytotoxicity: at the top concentration; also: nearly all actives have a fitted effect of over 60% in size
How it was run: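 Viability readout: ATP luminescence (CellTiter-Glo) after 72 hr drug exposure at 37 degree celsius. Dose-response format was 8 points for NPC and 11 points for MIPE; data normalized to in-plate controls.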

Row | Compound | outcome
1 | C[C@@H]1O[C@@H](O[C@H]2[C@H](O[C@H]3CC[C@@]4(C)C(CC[C@]5(C)C4CC=C4C6CC(C)(C)CC[C@]6(C(=O)O[C@@H]6O[C@H](CO[C@@H]7O[C@H](CO)[C@@H](O[C@@H]8O[C@@H](C)[C@H](O)[C@@H](O)[C@H]8O)[C@H](O)[C@H]7O)[C@@H](O)[C@H](O)[C@H]6O)CC[C@]45C)[C@]3(C)CO)OC[C@H](O)[C@@H]2O)[C@H](O)[C@H](O)[C@H]1O (stereo not given in full) | inactive [at 9.27 µM]
2 | CC12CCC3C(C)(C)C(O)CCC3(C)C1Cc1c(oc(C(=O)O)cc1=O)O2 (stereo not given) | inactive
3 | CSCC1OC(n2cnc3c(N)ncnc32)C(O)C1O (stereo not given) | inactive
4 | CC(C)=C1CC2[C@](C)(CC[C@@H](OC(=O)C3(C)OC3C)[C@@]2(C)O)CC1=O (stereo not given in full) | inactive
5 | COc1cc(CCc2ccccc2)c(C(=O)O)c2c1CC(C(C)(C)O)O2 (stereo not given) | inactive
6 | CC(C/C=C/C(C)(C)O)C1CCC(C)(O)C(O)C1 (stereo not given) | inactive
7 | CN(C)CCn1cc(S(=O)(=O)c2cccc(F)c2)c2cccnc21 | inactive
8 | CCNC(=O)[C@@H]1CCCN1C(=O)[C@H](CCCN=C(N)N)NC(=O)[C@H](CC(C)C)NC(=O)[C@@H](C)NC(=O)[C@H](Cc1ccc(O)cc1)NC(=O)[C@H](CO)NC(=O)[C@H](Cc1c[nH]c2ccccc12)NC(=O)[C@H](Cc1cnc[nH]1)NC(=O)[C@@H]1CCC(=O)N1 | inactive [at 17.4 µM]
9 | C=CC(C)(CC/C=C(\C)CC/C=C(\C)CC(O)/C=C(\C)C(=O)O)O[C@@H]1O[C@H](CO)[C@@H](O)[C@H](O)[C@H]1O[C@@H]1O[C@H](CO)[C@@H](O)[C@H](O)[C@H]1O (stereo not given in full) | inactive [at 17.4 µM]
10 | OCC1=CC[C@@H]2C=CO[C@@H](O[C@@H]3O[C@H](CO)[C@@H](O)[C@H](O)[C@H]3O)[C@H]12 | inactive
11 | CC1CC2OCC3(O)CCC(O)C(C14CC(c1ccoc1)OC4=O)C23CO (stereo not given) | inactive
12 | COc1ccc(NC(=O)C2C[C@H](C)CC[C@H]2C(C)C)cc1 (stereo not given in full) | inactive
13 | COc1cc(C2Oc3c(OC)cc(CCCO)cc3C2CO)ccc1O (stereo not given) | inactive
14 | CC(c1ncncc1F)C(O)(Cn1cncn1)c1ccc(F)cc1F (stereo not given) | inactive
15 | CCCCNc1ccc(-c2ccc(CN3CCOCC3)cn2)c(NC2CCC(O)CC2)c1 (stereo not given) | inactive [at 17.4 µM]
16 | CCOc1ncc(S(=O)(=O)N2CCN(CC)CC2)cc1-c1nc2c(CC)n(CCOC)nc2c(=O)[nH]1 | inactive
17 | CN1CCCC1Cc1c[nH]c2ccc(CCS(=O)(=O)c3ccccc3)cc12 (stereo not given) | inactive
18 | CON(C)C(=O)[C@H](O)[C@H](Cc1ccccc1)NC(=O)c1cc2cc(Cl)ccc2[nH]1 | inactive
19 | CC1(C)OC[C@H](NC(=O)Nc2ccc(Br)cc2Br)[C@H](c2ccccc2)O1 | inactive
20 | Cc1ccc(C)c(NC(=O)CNS(=O)(=O)c2ccc3[nH]c(=O)oc3c2)c1 | inactive
21 | CC1C(O)C(O)C2C(C(=O)OCCc3ccc(O)cc3)=COC(O[C@@H]3O[C@H](CO)[C@@H](O)[C@H](O)[C@H]3O)C12 (stereo not given in full) | inactive [at 17.4 µM]
22 | CCCSc1nc(NC2CC2c2ccc(F)c(F)c2)c2nnn(C3CC(OCCO)C(O)C3O)c2n1 (stereo not given) | inactive
23 | C/C=C(/C)C(=O)O[C@H]1C[C@]2(C)O[C@@H]2[C@@H](OC(C)=O)[C@@]2(C)CC[C@@](O)(C(C)C)[C@H]12 | inactive
24 | C[C@@H]1C(=O)O[C@H]2[C@H]1CC[C@@]1(C)C(=O)C=C[C@](C)(O)[C@H]21 | inactive
25 | C[C@H]1CC[C@H]2[C@@H](C=C[C@@](C)(O)[C@]2(C)C(=O)CCO)C1 | inactive
26 | CCOc1ccc(C(Nc2ccccn2)c2ccc3ccc(C)nc3c2O)cc1C (stereo not given) | inactive
27 | CC1=C2C(=O)C=C(CO)C2C2OC(=O)C(CS(=O)(=O)O)C2C(OC(=O)Cc2ccc(O)cc2)C1 (stereo not given) | inactive [at 17.4 µM]
28 | CC(=O)O[C@@H](C[C@@H]1C=C(C)C(=O)O1)[C@H](C)[C@H]1CCC2[C@@]3(C)CC[C@H](O[C@@H]4O[C@H](CO)[C@@H](O)[C@H](O)[C@H]4O[C@@H]4O[C@@H](C)[C@H](O)[C@@H](O)[C@H]4O)C(C)(C)C3CC[C@@]2(C)[C@@]12COC(=O)C2 (stereo not given in full) | inactive [at 9.27 µM]
29 | CCOC(=O)[C@H](CCc1ccccc1)N[C@@H](C)C(=O)N1C2CCCCC2C[C@H]1C(=O)O (stereo not given in full) | inactive
30 | CC1(C)CC[C@]2(C(=O)O)CC[C@]3(C)C(=CCC4[C@@]5(C)C[C@@H](O)[C@H](O)[C@@](C)(CO)C5CC[C@]43C)C2C1 (stereo not given in full) | inactive [at 17.4 µM]
